Out of some 48,000 compounds screened, about 13,000 (27%) showed an effect of 50% or more. Some of the results follow.

From ChEMBL document CHEMBL3988442, “University of Dundee, Small-Polar-MMV Screening Library” (2021) come the findings set out here.

The experiment deals with Wolbachia pipientis. As to the kind of experiment: Anti-Wolbachia Cell-Based Screen. It is filed as functional. The arrangement: scale not given: in the data most compounds retested in dose-response had high values. The conditions noted are these: 5 µM.
As for `NCC1(CN2CCOCC2)CCCCC1`, the “Percent Effect” value is 7.377%.

As to `COCCN(Cc1cc(O)nc2ccccc12)C(=O)NC(C)C`, the “Percent Effect” value is recorded as 129.1%. `CCC1(C(=O)O)CCCN(CCOCc2ccccc2)C1` (centres undefined): the “Percent Effect” value was 2.602%.

With `NC(=O)N1CCCC(C(=O)NCc2ccccc2OC(F)(F)F)C1` (centres undefined), the “Percent Effect” value is recorded as 21.92%. Regarding `CC(C)(C)NC(=O)c1cnc2n1CCCC2`, the “Percent Effect” value is -4.757%. Turning to `COCc1cc(N(C)Cc2cnccn2)nc(C(C)(C)C)n1`, the “Percent Effect” value was 4.515%. Then `Cc1ccc(C)c(C(=O)NC2CCC(N3C(=O)CCC3=O)CC2)c1` (centres undefined), with 7.383%; and `CC(C)n1cnnc1CN(C)Cc1cnc(-c2ccccn2)nc1`, with 11.81%. With `CN1CCCC1CCn1ccnc1-c1nc(-c2ccccc2)no1` (centres undefined), the “Percent Effect” value is reported as -1.363%. In the case of `CN(C)Cc1nc(C(C)(C)NC(=O)c2ccc3ccccc3c2)no1`, the “Percent Effect” value was found to be -5.67%.

For the compound `Cc1cccnc1N1CCN(C(=O)CCc2ccccn2)CC1`, the “Percent Effect” value is on record as -3.662%.

`COC(=O)N1CCc2ccccc2C1C(=O)NCC(F)(F)F` (centres undefined): the “Percent Effect” value was 5.157%.

Consider `O=C(CC1CCN(c2cccnn2)CC1)NC1CCOCC1`, for which the “Percent Effect” value is reported as 83.52%. Regarding `COC(=O)C1CN(Cc2ccc(-c3ccncc3)cc2F)C[C@@H](C)O1` (some centres undefined), the “Percent Effect” value was found to be 4.503%.

As for `CC(C)C(=O)NCc1ccnc(Oc2ccc(F)cc2)c1`, the “Percent Effect” value worked out at -7.223%. As for `Fc1cccc(-c2nc(CN3CCn4c(nnc4C4CC4)C3)co2)c1`, the “Percent Effect” value is 2.763%. Consider `Cc1cc(N2CCCC2c2nnc3n2CCCCC3)nc(N)n1` (centres undefined), for which the “Percent Effect” value is listed as 170%. Then `OCC1(CC2CC2)CCCN(Cc2cnc(C3CCCCC3)nc2)C1` (centres undefined), with -2.459%. Then `COC(=O)CCN1CCC(NC(=O)OC(C)(C)C)CC1`, with -7.075%.

For the compound `Cn1nc(C2CCN(CC(=O)NC3CC3)CC2)n(-c2ccccc2)c1=O`, the “Percent Effect” value came out at 1.77%. Next, `NC(=O)c1cc2c(nc1N1C[C@H]3OC(=O)N(C4CCCC4)[C@H]3C1)CCC2`: 94.23%; `Cc1ccc(-n2cc(C)cn2)c(NC(=O)NC2(C)CCOC2)c1` (centres undefined): 1.139%.

For `Cc1noc(C)c1CN1CCN(Cc2nc(C3CC3)no2)CC1`, the “Percent Effect” value is recorded as -14.96%. Consider `O=C(C(CNCc1ccsc1)c1ccccc1)N1CCOCC1` (centres undefined), for which the “Percent Effect” value is reported as 2.12%.

Take `CCNC(=O)NC1CCN(c2ccc(S(=O)(=O)CC)cc2)CC1`: the “Percent Effect” value is on record as -0.338%. With `Cc1ccc(N2C(=O)N[C@@H]3CCN(C(=O)C4CC4)[C@@H]3C2=O)cc1`, the “Percent Effect” value is listed as 11.16%. In the case of `CC(=O)NCC(=O)N1CCn2cc(CN(C)Cc3ccco3)nc2C1.O=C(O)C(F)(F)F`, the “Percent Effect” value was -4.865%.

Regarding `Cc1nn(C)c(C)c1C(=O)N1CCN(C(=O)CCC2CCCCC2)CC1`, the “Percent Effect” value is -21.72%. Regarding `CC(C)CC(=O)N1C[C@@H]2CCN(c3cnccn3)C[C@@H]2C1.O=C(O)C(F)(F)F`, the “Percent Effect” value was 83.3%. As to `CCCc1noc(CCC(=O)N2CCCC(n3ccnc3C)C2)n1` (centres undefined), the “Percent Effect” value is reported as 4.516%.

On to `CC(=O)N1CCCN(C(=O)c2cnc(OC(C)C)c(Cl)c2)CC1`, for which the “Percent Effect” value was -53.74%. For the compound `COC[C@]12COC[C@H]1CN(C(=O)c1ccc(F)cc1C)C2`, the “Percent Effect” value is -9.416%. Regarding `Cc1cccc(C(C(=O)NCc2nc(-c3cccnc3)no2)N(C)C)c1` (centres undefined), the “Percent Effect” value stood at -3.627%.

With `Cc1nn(CCC#N)c(C)c1CCC(=O)N(C(C)C)C1CC1`, the “Percent Effect” value is -0.4171%. Then `O=C(CNc1cc(F)ccc1OCC1CCCO1)N1CCOCC1` (centres undefined), with 97.1%; and `Cn1ccc(C(=O)NCc2ccccc2CN2CCCCC2)cc1=O`, with 100.5%; and `CCC(=O)N1Cc2nnc(C3CCOCC3)n2C(Cc2c[nH]cn2)C1` (centres undefined), with -1.737%. Then `COC(CNC(=O)c1ccoc1)c1cccc(Cl)c1` (centres undefined), with -9.296%; and `CCCC(=O)NC(Cc1ccc(C)cc1)c1ccccn1` (centres undefined), with -7.589%; and `CCC(=O)N1CCC(c2nc(C)c3c(n2)N(C)CCC3)CC1`, with 112.7%. On to `O=C(O)C(F)(F)F.O=C(c1cnccn1)N1CCN2C[C@H](Oc3cccc(F)c3)C[C@H]2C1`, for which the “Percent Effect” value is recorded as 8.036%. With `CCCc1nnsc1C(=O)NCC1CCN(c2ccccn2)CC1`, the “Percent Effect” value was -9.247%. Next, `CN1CCN(C(=O)c2cc3c(s2)CCN3C(=O)C2CC2)CC1`: -4.007%. Take `CCn1ncc2c1C(COC)CN(Cc1ccco1)C2` (centres undefined): the “Percent Effect” value amounted to 102.5%. Then `CCCN1CCCn2nc(CNC(=O)C3CCOC3)cc2C1` (centres undefined), with -8.283%. For the compound `COc1cccc(CN(Cc2ccco2)Cc2[nH]cnc2C)c1.O=C(O)CC(O)(CC(=O)O)C(=O)O`, the “Percent Effect” value was determined as 156.3%. Next, `CCc1cc(N2CCN(C(C)=O)CC2)n2nc(C)c(C)c2n1`: -3.628%; `O=C(O)C(F)(F)F.O=C(O)C(F)(F)F.O=C(O)c1cc2c(nc1N1CCOCC1)CCN(C1CCOC1)CC2` (centres undefined): -7.215%; `O=S1(=O)NCC2(CCCN(Cc3cccnc3)C2)Oc2ncccc21` (centres undefined): 131.9%. For `Cc1nn(C)c(N(C)C)c1CNCc1ccccc1Cn1cncn1`, the “Percent Effect” value was 3.483%.

In the case of `Cc1cc(Nc2ccc(F)cn2)cc(C2CCCN2)n1` (centres undefined), the “Percent Effect” value is 111.9%.

On to `COc1ccccc1-c1cc(C(=O)N(C)C)c2cnn(C)c2n1`, for which the “Percent Effect” value was 108%. Then `O=C(NCCn1ccnc1)C1COCC(=O)N1Cc1ccccc1` (centres undefined), with -11.36%. Then `Cn1nc(C#N)c2c1CN(C(=O)c1ccco1)CCC2`, with -2.9%. Take `CN1Cc2ccccc2CC1C(=O)N1CCN(CCS(C)(=O)=O)CC1` (centres undefined): the “Percent Effect” value turned out to be 0.38%. Next, `COc1cccc(S(=O)(=O)CCN2CCN(CC(F)F)CC2)c1`: 1.442%; `Cc1cc(C2CCCN2Cc2nnc(-c3ccco3)o2)on1` (centres undefined): 10.62%. For `CCS(=O)(=O)N1CCCC2(CCCN2Cc2cccc(Cl)c2)C1.O=C(O)C(F)(F)F` (centres undefined), the “Percent Effect” value was -14.69%. Next, `CN(Cc1c(F)cccc1Cl)C(=O)Nc1cnn(CC(N)=O)c1`: -4.374%; `COc1ccc(F)cc1C[S+]([O-])CC(=O)NCc1ccccc1C` (centres undefined): 4.028%. Then `CC(Cn1cccn1)NC(=O)NCCCN1CCc2ccccc2C1` (centres undefined), with -5.201%; and `Cc1nc(C2CCCN(C(=O)c3cnn(C4CCCCC4)c3)C2)no1` (centres undefined), with 101.3%. In the case of `CCN(Cc1ccccc1)C(=O)CN1CCCCC1Cn1cncn1` (centres undefined), the “Percent Effect” value is -8.051%. With `CC(C)c1nc(CNc2ccc(N3CCC(CO)CC3)cn2)cs1`, the “Percent Effect” value is given as 0.232%. Then `Cc1oc(-c2ccsc2)nc1CN1CC[C@@H]2CCCC[C@H]2C1`, with 16.57%; and `CC(C)c1noc(CN(C)C(c2ccc(F)cc2)c2cccnc2)n1` (centres undefined), with 7.35%; and `CC(CCCC(C)(C)O)Nc1ccc(-c2nccn2C)nn1` (centres undefined), with 6.201%. Take `CNS(=O)(=O)c1cccc(C(C)NCc2cccc(O)c2)c1` (centres undefined): the “Percent Effect” value was -12.85%.

Consider `Cc1nc(CN2CCOCC3(CCCN(c4cnccn4)C3)C2)cs1.O=C(O)C(F)(F)F` (centres undefined), for which the “Percent Effect” value is reported as -4.433%. Next, `Cc1cncc(C(=O)N2C[C@@H]3CN(S(C)(=O)=O)CCO[C@@H]3C2)c1.O=C(O)C(F)(F)F`: 122.6%; `Cc1nc2ccccc2nc1CN1CCCC1c1c(C)nn(C)c1C` (centres undefined): 2.386%. Then `CCC(CC)NCC(c1ccccn1)N1CCOCC1` (centres undefined), with 8.316%; and `COc1cc(OC)cc(N2CCC(NCc3ccsc3)C2=O)c1` (centres undefined), with -5.145%. Take `COc1cc(-c2cnnc(NCCCOC(C)C)n2)cc(OC)c1OC`: the “Percent Effect” value came out at 29.72%. `CCN1CC(C(=O)NCc2noc(Cc3ccccc3)n2)CCC1=O` (centres undefined): the “Percent Effect” value was -8.005%.

As for `Cc1cc2c(=O)n3c(nc2s1)CCN(C(=O)c1cnn(C)c1C)CC3`, the “Percent Effect” value was -11.91%. Then `CC(O)CN(Cc1cccc(C(N)=O)c1)c1ccccc1` (centres undefined), with -3.401%; and `O=C(O)C(F)(F)F.O=C1CC(c2ccccc2)C2(CCN(Cc3nccs3)CC2)N1` (centres undefined), with 100.6%; and `CCN(CC)S(=O)(=O)N1CCCC1C(=O)N1CCSCC1` (centres undefined), with 22.8%. Then `CN1CCCN(c2nccc(-c3cncnc3C3CCCCC3)n2)CC1`, with 86.07%. Next, `O=C(Nc1ccccc1)C1=NOC2(CCCN(C(=O)C3CCCC3)C2)C1` (centres undefined): 104.4%; `O=C(O)c1cc(-c2ccc3c(c2)OCO3)cc(S(=O)(=O)NC2CC2)c1`: 1.562%. On to `c1ccc(C2CCCN2C2CCSCC2)nc1` (centres undefined), for which the “Percent Effect” value is reported as -12.25%. Take `Cc1nn(-c2ccccc2)c2nc(C(C)(C)CN3CCN(C)CC3)[nH]c12`: the “Percent Effect” value worked out at 102.6%.

Take `CC(NC(=O)c1cccs1)C(=O)NCc1cccnc1N1CCCCC1` (centres undefined): the “Percent Effect” value was -0.6319%. Regarding `COCC(=O)N[C@H]1C[C@H]2C(=O)NC[C@@H](CCC(=O)NC3CC3)N2C1`, the “Percent Effect” value is -1.651%.

`CCOCC1CC2(CCN(C(=O)c3ccccc3F)CC2)CO1` (centres undefined): the “Percent Effect” value is listed as -17.98%. With `Cc1ccc(C(=O)N2CC[C@@]3(O)CCN(C(=O)N(C)C)C[C@H]3C2)cc1Cl`, the “Percent Effect” value is given as -5.057%.

Turning to `CCOCC(=O)N1CSCC1C(=O)N(C)Cc1ccco1` (centres undefined), the “Percent Effect” value came to 113.6%. As to `CCN1CCc2cc(C(=O)N(C)C)c(NCC3CC3)nc2CC1`, the “Percent Effect” value was determined as 103.3%. With `CN1C(=O)C(C)(C)COc2ccc(NS(=O)(=O)Cc3ccccc3)cc21`, the “Percent Effect” value stood at 99.35%.

Turning to `Cc1cc(N2CCCN(c3nc(C)nc(C)c3C)CC2)ccn1`, the “Percent Effect” value is 23.81%. `CCn1nc(CC(C)C)cc1C(=O)NCCn1cccc1`: the “Percent Effect” value amounted to -13.46%. With `Cc1nn(C)c(C)c1CCC(=O)NCC1(C(N)=O)CCOCC1`, the “Percent Effect” value was 112%. For the compound `CCNC(=O)COc1ccc(C(=O)NC(C)CCc2ccco2)cc1` (centres undefined), the “Percent Effect” value is listed as 6.867%. `Cc1ccc(NC(=O)N2C[C@H]3CC[C@@H]2CN(Cc2cscn2)C3)cc1`: the “Percent Effect” value was 4.002%. In the case of `Cc1cccc2c1nc(CCO)n2-c1ccc(C(=O)N2CCOCC2)o1`, the “Percent Effect” value is -4.594%. Take `CC(C)C(=O)N1CCC[C@]2(C(=O)N(C)C)CN(c3ccccn3)C[C@@H]2C1.O=C(O)C(F)(F)F`: the “Percent Effect” value is listed as 109.6%. `Cc1ccc(C(CNCc2ccc(C#N)cc2)N2CCOCC2)s1` (centres undefined): the “Percent Effect” value is 1.867%.
